# In PubChem BioAssay:
# Calls of active or inactive are those of the source.
# Experiments:
# Albumin (Bos taurus) = Albumin (Bos taurus) (UniProt P02769); assay: bovine serum albumin binders on microarray, profiling panel, artefact control for SMM control protein annotation, biochemical, small-molecule microarray, Alexa647 label, 635/667 nm fluorescence (AID 1118); settings: BSA-A647 binding, fluorescence 635 nm, higher = more signal;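 further: score merges 667 nm emission intensity and signal-to-noise per printed compound spot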
# [1] = small-molecule microarray binders of probe aXIP, primary screen, biochemical, NeuroSMM set, 635/667 nm fluorescence (AID 1119); settings: higher = more signal, called active from +8 up or from −8 down;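 further: probe is the protein aXip251-270 applied at 1 µg/mL to compound-printed slides; binding of probe to printed compounds measured as 667 nm fluorescence plus signal to noise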
# [2] = small-molecule binders of probe aNOTCH3, primary screen, biochemical, small-molecule microarray, 635/667 nm fluorescence (AID 1120); settings: higher = more signal;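 further: probe is a biotin-tagged antibody raised against NOTCH3 rather than NOTCH3 protein; score merges spot fluorescence near 667 nm with spot signal to noise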
# [3] = small-molecule binders of probe aNOTCH2, primary screen, biochemical, small-molecule microarray, 635/667 nm fluorescence (AID 1121); settings: higher = more signal;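 further: score merges feature fluorescence read at 667 nm with its signal to noise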
# [4] = target: Carbonic anhydrase 2 (Homo sapiens) (UniProt P00918); assay: CAII small-molecule binders, profiling panel, biochemical, small-molecule microarray, Alexa647-labelled CAII (AID 1122); settings: CAII-A647 binding fluorescence, higher = more signal
# [5] = COS7 lysate on small-molecule microarray, probe aHis, 635 nm (AID 1123); settings: COS7 cell lysate, fluorescence, higher = more signal;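 further: z-score combines 667nm fluorescence intensity with signal-to-noise per printed compound spot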
# [6] = compound binding in COS7 lysate, probe aLAP1, primary screen, cell lysate, small-molecule microarray (AID 1124); settings: probe aLAP1, fluorescence, higher = more signal;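 further: lysate comes from COS7 cells expressing LAP1 and is applied at 0.3 µg/mL; score merges spot fluorescence near 667 nm with signal-to-noise over triplicate slides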
# Sam68 (KHDRBS1) = assay: Sam68 small-molecule binders, primary screen, biochemical, small-molecule microarray, 635 nm fluorescence (AID 1125); settings: small-molecule microarray binding, higher = more signal;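 further: score merges 667 nm channel intensity with signal to noise over triplicate slides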
# [7] = tested on: Chordin-like protein 2 (CHRDL2); assay: CHRDL2 small-molecule binders, primary screen, biochemical, small-molecule microarray, 635 nm fluorescence (AID 1126); settings: small-molecule microarray binding, fluorescence 635 nm; higher = more signal;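 further: printed compound slides probed with Chrdl2 protein at 4 µg/mL for 1 h at 4 C; score merges 667 nm emission intensity with signal to noise over three replicate slides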
# [8] = target: Concanavalin-A (Canavalia ensiformis) (UniProt P02866); assay: ConA small-molecule binders, primary screen, artefact control for SMM control protein annotation, biochemical, small-molecule microarray, Alexa647 label, 635 nm (AID 1127); settings: ConA-A647 binding fluorescence, higher = more signal;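 further: z combines 667 nm emission intensity with signal-to-noise across three replicate slides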
# [9] = anti-His antibody binders, primary screen, artefact control for SMM control protein annotation, biochemical, small-molecule microarray, 635 nm fluorescence (AID 1128); settings: anti-His Alexa647 antibody binding, higher = more signal;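 further: score merges feature fluorescence with signal-to-noise for each printed compound spot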
# [10] = tested on: Human papillomavirus type 1a E7 protein (residues 1-88); assay: HPV1a E7 small-molecule binders, primary screen, biochemical, small-molecule microarray, residues 1-88, 635 nm (AID 1129); settings: small-molecule microarray binding, fluorescence 635 nm; higher = more signal
# [11] = target: Focal adhesion kinase 1 (Homo sapiens) (UniProt Q05397); assay: small-molecule microarray binders of FAK, primary screen, biochemical, 635/667 nm fluorescence, BSA, DTT (AID 1130); settings: PTK2 binding, 635 nm fluorescence, higher = more signal;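 further: composite of spot emission at 667 nm and signal to noise over triplicate slides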
# [12] = tested on: Fibrinogen (Alexa647-labelled); assay: fibrinogen binders on compound microarrays, profiling panel, artefact control for SMM control-protein annotation, biochemical, small-molecule microarray, 635/667 nm fluorescence (AID 1131); settings: fibrinogen-A647 binding fluorescence, higher = more signal;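 further: z-score merges 667 nm fluorescence with per-spot signal-to-noise over triplicate slides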
# [13] = target: Follistatin (Homo sapiens) (UniProt P19883); assay: follistatin binders on small-molecule microarrays, primary screen, biochemical, small-molecule microarray, 635/667 nm fluorescence (AID 1132); settings: FST binding, 635 nm fluorescence, higher = more signal
# [14] = target: Fibroblast growth factor 2 (Homo sapiens) (UniProt P09038); assay: FGF2 binders on small-molecule microarrays, primary screen, biochemical, small-molecule microarray, 635/667 nm fluorescence (AID 1133); settings: small-molecule microarray binding, FGF2, fluorescence 635/667; higher = more signal
# [15] = mitochondrial membrane potential change in A549 cells, profiling panel, cell-based, JC-1 fluorescence, basal, 24 h, 100 nL (AID 1138); settings: higher = more signal;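 further: A549 lung adenocarcinoma cells under basal conditions with no added stimulus; test concentration not given here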
# Lefty1 = Lefty1 binders on small-molecule microarrays, primary screen, biochemical, small-molecule microarray, 635/667 nm fluorescence (AID 1139); settings: small-molecule microarray binding, fluorescence 635/667; higher = more signal
# [16] = tested on: wheat germ agglutinin (Triticum aestivum), Alexa647-labelled; assay: wheat germ agglutinin binders on compound microarrays, profiling panel, artefact control for SMM control-protein annotation, biochemical, small-molecule microarray, 635/667 nm fluorescence (AID 1140); settings: WGA-A647 binding, 635 nm fluorescence, higher = more signal;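 further: score merges 667 nm feature emission with signal to noise over triplicate slides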
# [17] = target: Luciferin 4-monooxygenase (Photinus pyralis) (UniProt P08659); assay: firefly luciferase enzyme inhibitors, primary screen, biochemical, luminescence, purified enzyme, 2006 set (AID 1141); settings: SteadyGlo luminescence, 30 min, higher = more signal, called active from +8 up or from −8 down;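 further: cell-free assay with purified firefly luciferase at 100 ng per well in PBS; test concentration not given here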
# Chain of Luciferin 4-monooxygenase (Photinus pyralis) (P08659 whole entry, looked up): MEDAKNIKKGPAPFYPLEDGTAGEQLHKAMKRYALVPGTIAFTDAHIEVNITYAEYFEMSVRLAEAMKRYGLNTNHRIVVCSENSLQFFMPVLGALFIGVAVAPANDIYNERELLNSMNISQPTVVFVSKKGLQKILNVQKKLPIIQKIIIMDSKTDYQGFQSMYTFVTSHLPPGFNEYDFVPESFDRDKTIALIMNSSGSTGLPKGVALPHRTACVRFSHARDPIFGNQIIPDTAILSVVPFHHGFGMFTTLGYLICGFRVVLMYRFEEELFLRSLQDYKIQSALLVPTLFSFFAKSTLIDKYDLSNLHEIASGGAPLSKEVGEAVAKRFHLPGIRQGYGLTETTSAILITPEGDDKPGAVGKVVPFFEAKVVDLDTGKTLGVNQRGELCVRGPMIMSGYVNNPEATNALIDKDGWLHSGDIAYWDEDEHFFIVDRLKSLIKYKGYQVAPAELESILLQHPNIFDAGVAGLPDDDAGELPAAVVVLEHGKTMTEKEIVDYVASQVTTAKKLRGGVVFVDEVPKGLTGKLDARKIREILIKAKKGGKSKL
# Chain of Focal adhesion kinase 1 (Homo sapiens) (Q05397 whole entry, looked up): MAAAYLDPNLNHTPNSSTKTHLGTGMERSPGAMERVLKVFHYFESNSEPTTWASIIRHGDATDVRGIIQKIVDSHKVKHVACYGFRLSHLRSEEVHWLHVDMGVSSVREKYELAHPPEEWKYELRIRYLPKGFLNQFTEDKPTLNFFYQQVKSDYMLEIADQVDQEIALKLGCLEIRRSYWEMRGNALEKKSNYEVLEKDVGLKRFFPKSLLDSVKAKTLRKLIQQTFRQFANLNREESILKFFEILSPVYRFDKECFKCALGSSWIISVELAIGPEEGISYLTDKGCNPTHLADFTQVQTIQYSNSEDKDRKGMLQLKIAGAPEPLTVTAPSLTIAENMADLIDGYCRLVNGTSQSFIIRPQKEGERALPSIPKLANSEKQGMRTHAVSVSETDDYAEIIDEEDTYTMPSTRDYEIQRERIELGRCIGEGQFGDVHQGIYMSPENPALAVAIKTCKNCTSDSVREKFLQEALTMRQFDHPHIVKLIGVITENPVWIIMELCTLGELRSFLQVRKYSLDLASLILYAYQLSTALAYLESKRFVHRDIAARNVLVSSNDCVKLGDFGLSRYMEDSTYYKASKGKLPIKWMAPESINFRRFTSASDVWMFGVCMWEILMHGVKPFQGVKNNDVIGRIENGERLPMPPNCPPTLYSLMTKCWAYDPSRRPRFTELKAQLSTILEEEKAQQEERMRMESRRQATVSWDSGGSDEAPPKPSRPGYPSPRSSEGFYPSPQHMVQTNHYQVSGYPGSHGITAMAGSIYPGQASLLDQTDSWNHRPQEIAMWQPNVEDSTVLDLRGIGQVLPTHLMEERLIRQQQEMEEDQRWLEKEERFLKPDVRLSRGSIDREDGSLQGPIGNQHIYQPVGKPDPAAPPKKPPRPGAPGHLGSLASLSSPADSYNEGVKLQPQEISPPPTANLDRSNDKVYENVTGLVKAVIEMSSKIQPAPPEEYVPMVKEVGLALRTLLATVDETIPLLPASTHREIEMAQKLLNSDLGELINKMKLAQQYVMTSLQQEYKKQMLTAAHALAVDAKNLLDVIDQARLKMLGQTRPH
# Chain of Albumin (Bos taurus) (P02769 whole entry, looked up): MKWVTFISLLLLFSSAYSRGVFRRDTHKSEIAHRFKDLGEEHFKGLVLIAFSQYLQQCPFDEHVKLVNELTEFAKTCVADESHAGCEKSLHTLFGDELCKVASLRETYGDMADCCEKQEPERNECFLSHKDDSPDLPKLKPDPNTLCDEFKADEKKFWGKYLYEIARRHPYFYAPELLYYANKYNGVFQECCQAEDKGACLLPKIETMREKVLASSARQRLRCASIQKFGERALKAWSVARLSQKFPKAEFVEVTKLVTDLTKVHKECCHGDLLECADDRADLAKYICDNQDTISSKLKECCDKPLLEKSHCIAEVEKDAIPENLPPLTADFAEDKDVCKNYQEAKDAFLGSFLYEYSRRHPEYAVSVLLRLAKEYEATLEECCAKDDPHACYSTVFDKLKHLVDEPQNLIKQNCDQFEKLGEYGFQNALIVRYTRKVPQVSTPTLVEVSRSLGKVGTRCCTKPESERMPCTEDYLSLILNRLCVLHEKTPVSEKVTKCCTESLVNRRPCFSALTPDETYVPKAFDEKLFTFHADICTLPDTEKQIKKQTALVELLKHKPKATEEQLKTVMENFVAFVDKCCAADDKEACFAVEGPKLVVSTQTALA
# Chain of Concanavalin-A (Canavalia ensiformis) (P02866 whole entry, looked up): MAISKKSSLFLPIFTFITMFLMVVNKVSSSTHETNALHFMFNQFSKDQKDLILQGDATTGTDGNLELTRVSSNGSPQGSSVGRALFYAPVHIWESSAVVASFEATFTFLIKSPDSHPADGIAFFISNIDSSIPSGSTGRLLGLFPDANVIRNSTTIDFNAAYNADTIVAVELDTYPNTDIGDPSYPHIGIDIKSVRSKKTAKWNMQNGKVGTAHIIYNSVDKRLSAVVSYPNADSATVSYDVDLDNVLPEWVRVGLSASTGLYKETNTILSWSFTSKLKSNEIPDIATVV
# Chain of Fibroblast growth factor 2 (Homo sapiens) (P09038 whole entry, looked up): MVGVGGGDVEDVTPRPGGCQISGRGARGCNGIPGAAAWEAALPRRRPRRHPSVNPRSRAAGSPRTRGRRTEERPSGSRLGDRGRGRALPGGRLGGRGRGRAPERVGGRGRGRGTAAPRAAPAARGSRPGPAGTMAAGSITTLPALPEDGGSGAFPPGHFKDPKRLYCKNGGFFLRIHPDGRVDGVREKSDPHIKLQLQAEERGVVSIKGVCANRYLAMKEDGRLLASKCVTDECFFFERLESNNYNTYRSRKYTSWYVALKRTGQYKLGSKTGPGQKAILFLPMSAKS
# Chain of Follistatin (Homo sapiens) (P19883 whole entry, looked up): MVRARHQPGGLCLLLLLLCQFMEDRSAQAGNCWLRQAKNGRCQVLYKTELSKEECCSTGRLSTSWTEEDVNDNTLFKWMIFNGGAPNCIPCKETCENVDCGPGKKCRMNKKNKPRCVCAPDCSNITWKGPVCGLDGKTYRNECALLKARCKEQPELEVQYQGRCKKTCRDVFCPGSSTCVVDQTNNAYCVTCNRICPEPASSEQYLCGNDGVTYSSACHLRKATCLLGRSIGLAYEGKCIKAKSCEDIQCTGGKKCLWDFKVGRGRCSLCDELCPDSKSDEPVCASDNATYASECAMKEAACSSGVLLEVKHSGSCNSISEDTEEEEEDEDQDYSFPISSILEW
Structure (SMILES),composite z-score (Albumin (Bos taurus)),composite Z-score [1],composite z-score [2],composite z-score [3],composite z-score [4],composite z-score [5],composite z-score [6],composite z-score (Sam68 (KHDRBS1)),composite z-score [7],composite z-score [8],composite z-score [9],composite z-score [10],composite z-score [11],composite z-score [12],composite z-score [13],composite z-score [14],z-score [15],composite z-score (Lefty1),composite z-score [16],z-score [17]
CCOC(=O)[C@H](CC(C)C)NC(=O)CCC1CC(OC(=O)NCc2cccc3ccccc23)CC2(CCCC(COC(=O)NCCOC)O2)O1 (stereo not given in full),0.222,-0.166 (inactive),0.0306,-0.0195,0.431,1.02,-0.0557,1.29,0.156,0.782,0.427,1.19,0.175,0.959,0.602,0.648,-0.157,0.436,0.167,0.561 (inactive)
CO[C@H]1COC(=O)CC=C[C@@H](C)[C@H](OC)COC(=O)CCC[C@@H]1C,-0.913,0.0032 (inactive),-0.149,-0.118,-0.601,0.302,0.923,0.0465,1.41,-0.819,0.165,-0.289,-0.735,-0.511,0.776,1.15,-0.738,0.945,-0.173,1.09 (inactive)
CCC=CCCC(OC(=O)c1ccc(Br)cc1)C1=CCCCC1=O (stereo not given),0.231,-0.0549 (inactive),0.0836,-0.102,0.696,0.678,0.0079,0.776,1.02,-0.297,0.164,1.17,0.408,-0.997,1.11,0.584,-0.158,0.876,0.485,0.0771 (inactive)
C[C@@H]1NC(=O)[C@@H](C)COC(=O)[C@H](C)NC(=O)[C@@H](C)COC1=O,0.591,-0.152 (inactive),-0.0339,-0.0907,0.394,0.1,-0.706,0.769,0.316,0.513,1.08,0.922,0.0556,-0.0769,0.172,1.21,-0.323,0.389,-0.137,0.254 (inactive)
CC(C)=CCCC(C)=CCON=C1C[C@@H](O)[C@@H](O)[C@@H]2[C@@H]3C(=O)N(Cc4ccccc4)C(=O)[C@@H]3CC[C@H]12,0.188,0.4 (inactive),0.0493,-0.175,0.754,1.26,0.146,1.29,0.955,0.541,0.267,1.2,0.171,0.476,0.669,0.736,-0.566,0.751,0.283,0.71 (inactive)
